# An excerpt weighted towards active compounds, which were near 2.2% of everything screened.
# APP transl inh: APP translation inhibition; SH-SY5Y APP 5'UTR-luciferase reporter, luminescence; inhibition, % at 2 µM; 190,000 tested, 0.82% active; AID 1285;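 active means inhibition above a set limit, derived from the sample mean plus 3 SD, cut at about 45% in these data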
# Ba/F3 V617F tox: reduce viability of Ba/F3 cells dependent on JAK2V617F | Ba/F3 EpoR-JAK2V617F viability, ATP luminescence | 220,000 tested, 1.1% active | inhibition, % at 5.6 µM;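 active means inhibition above the campaign mean plus 3 SD over all tested compounds, cut at about 24% in these data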;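 further: cytokine-independent growth of Ba/F3 cells driven by EpoR plus mutant JAK2; 0% = DMSO-treated cells and 100% = JAK inhibitor I control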
# IEC-6 tox: IEC-6 cytotoxicity, counter-screen for KLF5 inhibitors; luminescence viability; inhibition, % at 5 µM; 290,000 tested, 0.78% active; AID 1825; in the data active means inhibition above about 22%;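 further: 0% = plate median of test compound wells and 100% = cytotoxic reference compound wells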
# BaF3 tox: reduces parental Ba/F3 cell viability, JAK2V617F counter-screen; CellTiter-Glo ATP luminescence; inhibition, % at 5.6 µM; 220,000 tested, 1.1% active;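 active means inhibition above a per-campaign cutoff, the mean inhibition of all tested compounds plus 3 SD, cut at about 27% in these data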;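 further: 0% = DMSO wells and 100% = JAK Inhibitor I control wells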
# KLF5 inh: suppresses KLF5 promoter-driven expression; DLD-1 KLF5 promoter-luciferase reporter, luminescence; inhibition, % at 5 µM; 290,000 tested, 0.23% active;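 active means inhibition above a per-plate limit of that plate's mean compound inhibition plus 3 SD, cut at about 60% in these data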;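 further: 0% = DMSO wells and 100% = LY294002 at 200 µM; higher means less KLF5 promoter-driven luciferase light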
# aSyn UTR inh: 5' untranslated region of α-synuclein, MLPCN primary screen. alpha-synuclein 5'UTR reporter, inhibitor activity. inhibition, % (tested at 7.5 µM). 300,000 tested, 0.82% active. AID 1813; in the data active means inhibition above about 60%;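 further: H4 neuroglioblastoma cells stably carrying SNCA 5'UTR luciferase fusion; 0% = DMSO wells and 100% = positive control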
# Active calls of the source: *; nt = no result given.
SMILES,APP transl inh,Ba/F3 V617F tox,IEC-6 tox,BaF3 tox,KLF5 inh,aSyn UTR inh
CCOc1ccc(C(=O)C[n+]2cccc3cc(C)ccc32)cc1,nt,nt,1,nt,-10,5
O=C(Nc1ccccc1N1CCCC1)c1ccc([N+](=O)[O-])cc1Cl,-10,-2,0,1,-31,-26
O=C(COC(=O)C1CC(=O)N(Cc2ccccc2)C1)Nc1ccc2c(c1)OCO2 (configuration not stated),53*,-4,3,-1,-31,1
COc1ccc(/C=N/NC(=O)c2ccco2)cc1COc1ccc(F)cc1,nt,nt,2,nt,-23,22
CC12C(=O)N(c3ccc(OC(=O)c4ccco4)cc3)C(=O)C1C1c3ccccc3C2c2ccccc21 (configuration not stated),8,-3,-2,3,-16,12
CCOC(=O)c1ccc(NC2c3ccccc3C(=O)N2c2cccnc2)cc1 (configuration not stated),-50,20,20,27*,-7,43
COc1ccc(OC)c(NC(=O)C(=O)N/N=C(\C)CC(=O)Nc2ccc(Cl)cn2)c1,nt,nt,1,nt,-9,-9
CN(C)CCCOC(=O)N1c2ccccc2C=Cc2ccccc21,nt,nt,5,nt,-13,-9
CC1CCCCN1C(=O)CCn1c(=O)oc2ccccc21 (configuration not stated),nt,nt,1,nt,-30,1
CC(=O)c1ccccc1OCCOCCOCCOc1ccccc1C(C)=O,-15,-5,-9,-2,-13,67*
COc1ccc(/C=C2\SC(=N)N(c3nccs3)C2=O)cc1OC,22,4,4,9,10,65*
CC(C)(C)c1ccc(/C=N/N2CCN(c3ccccn3)CC2)cc1,nt,-3,-1,6,-13,-58
CCOC(=O)/C(=C\c1ccccc1)C(=O)c1cc(C(C)=O)c(Nc2ccccc2)s1,11,1,5,2,-17,-29
Fc1ccc(NC(=S)N2CCOCC2)c(F)c1,nt,nt,-1,nt,-11,12
COc1ccc(-n2nnnc2SCC(=O)c2cccc(OC)c2)cc1,6,5,2,6,3,5
CCCSc1nsc(SCCC)c1C#N,-1,-4,1,2,-14,-41
CCOc1cc(C(=O)N/N=C/C(Br)=C/c2ccccc2)cc(OCC)c1OCC,90*,-4,7,2,-26,104*
N#CCCS(=O)(=O)c1nnnn1-c1ccccc1,9,25*,7,3,4,nt
CSCCC(NC(=O)c1cc([N+](=O)[O-])ccc1Cl)C(=O)O (configuration not stated),-5,-6,5,4,-16,8
CCCN(CCC)S(=O)(=O)c1ccc(C(=O)Nc2nnc(CSC)o2)cc1,-6,1,4,3,-25,13
CC(C)c1nnc(NC(=O)CC(C)c2ccccc2)s1 (configuration not stated),nt,nt,-1,nt,-48,-56
CC1CCC(C(C)C)C(OC(=O)Cn2c(-c3ccc(Br)cc3)[n+](C)c3ccccc32)C1 (configuration not stated),-15,101*,2,87*,-3,7
Cc1ccc(CNC(=O)Cn2nnc(C(=O)Nc3cccc(C)c3C)c2N)cc1,nt,nt,-1,nt,-2,7
NS(=O)(=O)c1ccc(Oc2ccc(S(N)(=O)=O)cc2)cc1,-15,6,-2,9,-45,8
COc1ccc(C(=O)/C=C/C(=O)N(Cc2ccccc2OC)C(C(=O)NC2CCCCC2)c2ccncc2)c(O)c1 (configuration not stated),-4,-1,1,6,-13,16
SMILES,APP transl inh,Ba/F3 V617F tox,IEC-6 tox,BaF3 tox,KLF5 inh,aSyn UTR inh
CCOc1ccc(-c2nc(CSCC(=O)N3CCN(c4cccc(OC)c4)CC3)c(C)o2)cc1,nt,-4,-2,5,-15,68*
CC(=O)NNC(=S)Nc1cc(S(=O)(=O)N(C)C)ccc1C,-28,3,0,4,-9,6
OC(COC(c1ccccc1)c1ccccc1)CN1CCOCC1 (configuration not stated),-8,-1,-2,81*,-4,-9
CN(C)C(=S)Nc1ccc(Cc2ccncc2)cc1,nt,nt,2,nt,-29,6
CCCCCCCOc1ccc(OC(=O)c2cccnc2)cc1,-3,58*,13,44*,-18,23
O=C(NCCCN1CCN(c2cccc(Cl)c2)CC1)c1ccc(N2CCCC2=O)cc1,67*,-3,-5,4,-20,10
COc1ccc(-c2[nH]ncc2CN(C)Cc2ccccn2)c(OC)c1,-14,-3,-3,3,-72,8
CC(NS(=O)(=O)c1cccc(S(=O)(=O)c2ccccc2)c1)C(=O)O (configuration not stated),-7,-1,-4,31*,-11,18
COc1ccc(C(=O)N/N=C/c2ccc(OC(=O)c3ccccc3)cc2)cc1,2,-2,-4,3,6,-29
CCOc1ccccc1C1C2=C(COC2=O)Nc2cc3c(cc21)OCO3 (configuration not stated),96*,83*,91*,74*,63*,117*
COc1ccccc1C(C)Nc1nc(-c2cccnc2)nc2ccccc12 (configuration not stated),nt,nt,-3,nt,-6,5
CC[n+]1c(C)cc(C)n1-c1ccccc1,5,63*,5,65*,-21,-5
COc1ccc(NC(=O)COC(=O)CCNS(=O)(=O)c2ccc(Cl)cc2)cc1,nt,-5,-8,-3,10,-22
CNC(=S)Nc1ccc(Br)cc1,4,0,6,7,-6,-35
CCCCOCCCNc1ncnc2c1[nH]c1ccccc12,5,64*,14,61*,-28,-53
N#CC(c1ccc(Cl)cc1)c1cccc(Cl)n1 (configuration not stated),28,-3,-3,48*,-7,6
Cc1ccc(CNC(=O)Cn2c([N+](=O)[O-])cnc2C)cc1,0,-2,-4,7,-32,14
COc1ccc(S(=O)(=O)N2CCCCCC2)cc1C(=O)N(C)Cc1ccc(OC)c(OC)c1OC,nt,nt,nt,nt,nt,-7
COc1ccc(C)cc1NC(=O)CCNC(=O)Cn1cnc2ccccc2c1=O,nt,nt,6,nt,-16,-22
CCOc1ccccc1NC(=O)C(=O)N/N=C/c1cc(Br)ccc1O,59*,-1,8,4,-23,51
CCSc1nnc(-c2sc3nnc(-c4ccccc4)c(-c4ccccc4)c3c2N)o1,-19,-1,-10,4,-42,6
CCCNC(=S)N1CCC(C(=O)c2ccc(OC)cc2)CC1,60*,-1,-4,8,-12,17
CCN1CCN(CCCNC(=O)c2ccc(/C=C3/Oc4ccccc4N(Cc4cccc(C)c4)C3=O)cc2)CC1,nt,nt,-1,nt,-10,101*

# Screens from PubChem.
